# Assay outcomes deposited in PubChem BioAssay by NMMLSC.
# Hits are enriched below; roughly 0.37% of the tested compounds scored in any of these assays.
# Rac1 wt modul: alters GTP binding to wildtype human Rac1; GST-Rac1 beads, fluorescent GTP binding, flow cytometry; actives lie on both sides; 0 = cold GTP competed, 100 = untreated; GTP binding activity (% of control), % at 10 µM; hit rate 0.27% among 190,000; AID 757;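 active = GTP binding activity at least 20 points away from the 100% control level, either lower or higher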
# Rab7 wt modul: modulators of GTP binding to dog Rab7 wildtype GTPase; GST-Rab7 beads, fluorescent GTP binding, flow cytometry; actives lie on both sides; untreated = 100%, excess cold GTP = 0%; hit rate 0.055% among 190,000; AID 758; GTP binding activity (percent of control), % at 10 µM;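 active = fluorescent GTP binding to Rab7 beads changed by at least 20 points from the 100% baseline, either direction, mostly lower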;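 also: median green fluorescence of bound Bodipy-FL-GTP per Rab7 bead population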
# Rac1 mut GTP: human Rac1 activated mutant GTP binding change | P63000 | GST-Rac1 activated beads, fluorescent GTP binding, flow cytometry; actives lie on both sides; 100% means binding = to untreated wells | percent activity (GTP binding), % at 10 µM | hit rate 0.11% among 190,000 | AID 764;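 active = GTP binding at least 20 percentage points away from the 100% baseline, in either direction, so actives lie on both sides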
# HRas wt GTP bind: modulators of GTP binding to human HRas wildtype; P01112; GST-Ras wt beads, Bodipy-FL-GTP binding, flow cytometry; actives lie on both sides; GTP binding activity, % at 10 µM; hit rate 0.14% among 190,000; AID 759;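 active = GTP binding activity at least 20% away from the 100% baseline, either lowered as inhibitor or raised as activator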;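 also: 0% = unlabeled GTP competition control and 100% = no-compound control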
# Target sequence (P01112 whole entry, looked up): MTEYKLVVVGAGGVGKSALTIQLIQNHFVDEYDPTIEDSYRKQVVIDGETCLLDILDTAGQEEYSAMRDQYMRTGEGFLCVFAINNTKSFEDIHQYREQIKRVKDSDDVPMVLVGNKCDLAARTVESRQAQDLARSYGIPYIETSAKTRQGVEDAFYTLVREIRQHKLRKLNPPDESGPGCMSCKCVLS
# Rab2A wt mod: changes GTP binding to wildtype dog Rab2A, up or down; GST-Rab2 wt beads, Bodipy-GTP binding, flow cytometry; GTP binding activity, % at 10 µM; hit rate 0.19% among 190,000; P61105;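 active = GTP binding activity at least 20 points away from 100%, either lowered or raised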;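 also: 0% = beads with excess unlabeled GTP and 100% = no-compound control corrected for plate trend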
# Cdc42 wt: modulators (inhibitors or activators) of GTP binding to human Cdc42 wildtype | hit rate 0.2% among 190,000 | P60953 | percent activity (GTP binding), % at 10 µM | GST-Cdc42 beads, Bodipy-GTP binding, flow cytometry; actives lie on both sides;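 active = percent activity GTP binding at least 20 points away from the 100% baseline, either down as inhibitor or up as activator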;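 also: median bead fluorescence of bound Bodipy-FL-GTP at 100 nM; 0% = excess unlabeled GTP control and 100% = no compound control; below 100% means less GTP binding so inhibitor and above means activator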
# Target sequence (P60953 whole entry, looked up): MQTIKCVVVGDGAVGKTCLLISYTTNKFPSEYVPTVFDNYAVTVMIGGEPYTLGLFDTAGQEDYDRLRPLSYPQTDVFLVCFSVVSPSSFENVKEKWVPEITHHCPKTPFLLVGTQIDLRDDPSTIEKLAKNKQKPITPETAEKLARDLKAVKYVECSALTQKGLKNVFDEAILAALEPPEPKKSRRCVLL
# Starred values were filed as active, the others as inactive; [ ] = another dose, or the depositor's remark.
SMILES,Rac1 wt modul,Rab7 wt modul,Rac1 mut GTP,HRas wt GTP bind,Rab2A wt mod,Cdc42 wt
O=C(N1CCOCC1)C12CC3CC(C1)CC(n1cnc(Cl)n1)(C3)C2,105,97,100,102,101,106
COc1ccc(-c2csc(NC(=O)Cc3cccc4ccccc34)c2C(=O)O)cc1,70*,81,82,78*,75*,76*
Cc1ccc(C)c(N(CC(N)=O)S(C)(=O)=O)c1,67*,78*,71*,74*,72*,75*
CC(C)NC(=O)COc1nncc2ccccc12,97,101,99,98,97,97
CCCCN(C)CCNC(=O)CCNC(=O)Cn1ccc2ccccc2c1=O,100,94,97,98,96,98
CC(=O)Nc1ccc(N2C(=O)c3ccc(C(=O)Nc4nnc(SCc5ccc(F)cc5)s4)cc3C2=O)cc1,99,94,93,73*,97,97
O=C(O)C1CSC(CCc2ccccc2)N1 (configuration not stated),123*[activator],111,112,109,110,114
COc1cc(NC(=O)c2cccs2)c(OC)cc1NC(=O)CCC(=O)Nc1ccc2ncccc2c1,74*,90,87,72*,71*,71*
CCOC(=O)N1CCN(/C=C(\C#N)c2nc3ccccc3s2)CC1,124*[activator],120*[activator],118,121*[activator],129*[activator],114
O=C(C1CCCO1)N1CCN(C(=S)Nc2ccccc2C(F)(F)F)CC1 (configuration not stated),109,108,104,117,125*[activator],108
O=c1c2ccccc2nc2c3ccccc3c(Cl)nn12,69*,86,85,81,78*,80
CCCc1nc2oc3c(=O)[nH]cnc3c2c2c1CCCC2,79*,93,85,82,81,82
COc1cc(/C=N/NC(=O)c2cnn3c(C)cc(-c4ccccc4)nc23)ccc1O,89,94,89,96,89,89
CCOc1ccc(NCc2ccccc2OCc2cccc(F)c2)cc1,129*[activator],106,115,114,113,115
COc1ccc(Cn2c(O)c(/C=N/NC(=O)c3cccnc3)c3ccccc3c2=O)cc1,60*,96,72*,87,83,68*
COc1ccc(/C=N/NC(=O)c2cccc([N+](=O)[O-])c2)cc1OC,99,109,94,98,99,95
CSc1nnc(-c2cc(Br)ccc2N=Cc2c(C)[nH]n(-c3ccccc3)c2=O)c(=O)[nH]1,88,93,80,85,81,78*
COc1ccc(CCNC(=O)C2CCCN2C(=O)NC2CCCCC2)cc1OC (configuration not stated),143*[activator],99,114,122*[activator],128*[activator],141*[activator]
CCN=C1S/C(=C\c2cn(CC)c3ccccc23)C(=O)N1CC,103,103,100,102,102,100
O=P(O)(O)c1ccccc1OCCOCCOCCOCCOc1ccccc1P(=O)(O)O,101,105,97,100,100,99
Oc1ccc(N=Cc2cc(Br)c(N3CCOCC3)o2)cc1,103,97,102,104,103,105
CC(C)Cn1c(N)c(S(=O)(=O)c2cccs2)c2nc3ccccc3nc21,100,99,99,100,100,101
Cc1ccc(NC(=O)C2=C(c3ccccc3)S(=O)(=O)CCS2(=O)=O)cc1,83,94,82,86,84,78*
CC1=NC(=O)C(N=Nc2ccccc2)N1c1ccccc1 (configuration not stated),100,99,98,98,95,97
O=C(O)c1cccc(S(=O)(=O)Nc2ccccc2Cl)c1,97,99,98,98,97,101
SMILES,Rac1 wt modul,Rab7 wt modul,Rac1 mut GTP,HRas wt GTP bind,Rab2A wt mod,Cdc42 wt
Cc1cccc(NS(=O)(=O)c2cc(C(=O)N3CCOCC3)ccc2Cl)c1,102,98,96,97,98,96
O=C(Nc1c(F)cccc1F)c1cnc(N2CCN(c3ccccn3)CC2)c2ccccc12,131*[activator],101,106,101,97,103
NC(=O)c1c(NC(=O)c2cnccn2)sc2c1CCCC2,70*,87,85,83,80,82
COc1ccc(-c2nn3c(-c4ccco4)nnc3s2)cc1OC,70*,88,82,68*,71*,68*
N#Cc1c(Nc2ccccc2)c(/C=N/N=C/c2ccccc2)c[nH]c1=O,75*,81,88,76*,81,81
O=C(NCC1CCCO1)C1CCCN1C(=O)Nc1ccc(Cl)cc1 (configuration not stated),96,103,95,97,98,97
N#Cc1c(=O)c2nc(NCc3ccccc3)ncc2n2ccccc12,79*,85,90,83,80,84
CC(C)Oc1ccc(/C=N/NC(=O)c2ccc(N(Cc3ccccc3)S(C)(=O)=O)cc2)cc1,74*,87,85,84,74*,84
NC(=S)N=Nc1c(O)[nH]c2ccccc12,87,95,96,86,84,92
Nc1[nH]nc2ncc3cc4ccccc4nc3c12,68*,88,83,85,82,80
Cc1ccc(C(=O)N/N=C2\CC3CC=CC23)c(C)c1 (configuration not stated),98,102,96,96,99,95
CCC(OC(=O)c1cc2sccc2n1C)C(=O)NCc1ccco1 (configuration not stated),37*,22*,37*,44*,36*,40*
CC1CCN(c2ncccc2C(=O)O)CC1,156*[activator],125*[activator],129*[activator],128*[activator],130*[activator],141*[activator]
CN(C)S(=O)(=O)c1cccc(NC(=O)c2cc3c(=O)n4ccccc4nc3s2)c1,91,93,96,89,87,96
Cc1cccc(NC(=O)c2ccc(COc3cccc4ccccc34)o2)n1,101,97,98,99,96,96
COc1ccc(C(=O)c2c(O)cc(-c3ccc(OC)cc3)oc2=O)cc1,137*[activator],125*[activator],116,118,118,117
O=C1OC(c2ccc(F)cc2)=C/C1=C\c1ccc([N+](=O)[O-])o1,113,124*[activator],103,112,118,115
CCOc1ccccc1NC(=S)N1CCN(c2nc(-c3ccc(F)cc3)cs2)CC1,107,106,100,104,106,103
COc1ccc(-n2c(=S)[nH]c3c(oc4ccccc43)c2=O)cc1,111,98,98,99,94,96
CCOC(=O)c1c(NC(=O)/C=C/c2ccc3c(c2)OCO3)sc(C)c1CC,87,92,77*,91,85,83
